Shn3 inh set2 = inhibitors of Schnurri-3 3'UTR reporter in osteoblasts | inhibition, % at 12.5 µM | AID 588674 | Clone20 osteoblast Shn3 3'UTR firefly luciferase, 24 h | hit rate 0.52% among 360,000;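 active means mean inhibition of at least 75% with every replicate also reaching 75%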;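 further: 0% = median of neutral control wells and 100% = pilot-screen positive control compound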
TWEAK-Fn14 inh = blocks TWEAK-Fn14 interaction in a reporter cell assay; hit rate 2% among 360,000; TWEAK-stimulated Fn14 reporter cells, luciferase luminescence, 8 h; inhibition, % at 10 µM; in the data active means inhibition above about 50%
EBV LMP1 NFkB = reduces LMP1-driven NF-kappaB luciferase signal; LMP1-induced NF-kappaB luciferase reporter cells, luminescence; hit rate 0.69% among 350,000; inhibition, % at 12.5 µM; AID 504558; in the data active means inhibition above about 41%;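 further: 0% = neutral control wells and 100% = reference inhibitor control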
Peg3 prom inh = Peg3 promoter activity inhibition. HeLa PEG-Prom luciferase reporter, luminescence, overnight. inhibition, % at 20 µM. hit rate 1.7% among 360,000;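 active means inhibition of at least 50% at 20 µM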
MITF TRPM1 inh = inhibitors of MITF-driven TRPM1 promoter in melanoma cells. SK-MEL-5 TRPM1 promoter luciferase, 24 h. inhibition, % at 12.5 µM. hit rate 0.83% among 330,000;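 active means mean inhibition across replicates of 60% or more, whatever share of single replicates reaches that level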
TROY NFkB inh = blocks TROY-dependent signaling in reporter cells; Q293 LMP1-TROYcd NF-kB luciferase reporter, 4 h; hit rate 0.98% among 360,000; AID 1347056; inhibition, % at 10 µM;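 active means compounds whose plate-normalised and pattern-corrected inhibition of the luciferase reporter signal at the single screening dose is 50% or more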
Starred values were filed as active, the others as inactive. Compounds with a hit are over-represented: about 4.1% of the library has one in this group of screens.

What do the screens show for `Cc1oc(-c2ccc3c(c2)OCCO3)cc1C(=O)NCC(=O)O`?
Shn3 inh set2: -3; TWEAK-Fn14 inh: 19; EBV LMP1 NFkB: -46; Peg3 prom inh: -60; MITF TRPM1 inh: -15; TROY NFkB inh: 2

What do the screens show for `O=C(c1cccs1)N1CCN=C1SCc1ccc(F)cc1`?
Shn3 inh set2: -5; TWEAK-Fn14 inh: 7; EBV LMP1 NFkB: 0; Peg3 prom inh: -2; MITF TRPM1 inh: -14; TROY NFkB inh: 73*

Results for Cc1c(NC(=O)c2ccc([N+](=O)[O-])o2)cccc1-c1nc2ncccc2o1 ?
Shn3 inh set2: 42; TWEAK-Fn14 inh: 23; EBV LMP1 NFkB: 0; Peg3 prom inh: 83*; MITF TRPM1 inh: 78*; TROY NFkB inh: 13

What do the screens show for `COc1ccc(C2N(c3cc(Cl)ccc3OC)C(=O)C3CCCN32)cc1OC` (stereo unspecified)?
Shn3 inh set2: -3; TWEAK-Fn14 inh: -7; EBV LMP1 NFkB: 2; Peg3 prom inh: 5; MITF TRPM1 inh: 12; TROY NFkB inh: -2

How did Nc1ccc(C(=O)NN2C(=O)[C@H](Cl)C2c2ccc(Cl)cc2)cc1 (stereo partly specified) do in these assays?
Shn3 inh set2: 99*; TWEAK-Fn14 inh: 65*; EBV LMP1 NFkB: -9; Peg3 prom inh: 102*; MITF TRPM1 inh: 81*; TROY NFkB inh: -23

Results for CCOC(=O)c1cccc(NC(=O)/C=C/c2ccc3c(c2)OCO3)c1 ?
Shn3 inh set2: -28; TWEAK-Fn14 inh: 70*; EBV LMP1 NFkB: 9; Peg3 prom inh: -98; MITF TRPM1 inh: 6; TROY NFkB inh: 51*

What do the screens show for `C=C1C(=O)[C@]23C[C@H]1CCC2[C@]1(C)C(=O)CC[C@@](C)(C(=O)O)C1C[C@@H]3O` (stereo partly specified)?
Shn3 inh set2: 65; TWEAK-Fn14 inh: 72*; Peg3 prom inh: 61*; TROY NFkB inh: 20

Results for COc1cccc(-c2ccc3nnc(SCC(=O)Nc4ccc(NC(C)=O)cc4)n3n2)c1 ?
Shn3 inh set2: -26; TWEAK-Fn14 inh: -6; EBV LMP1 NFkB: 10; Peg3 prom inh: 5; MITF TRPM1 inh: -7; TROY NFkB inh: -11

What do the screens show for `O=C(Nc1ccc2ccccc2c1)c1cnccn1`?
Shn3 inh set2: -60; TWEAK-Fn14 inh: 14; EBV LMP1 NFkB: -5; Peg3 prom inh: -201; MITF TRPM1 inh: -29; TROY NFkB inh: -43

What do the screens show for `CC(C)CCNC(=O)C(c1ccc(O)cc1)N(Cc1cccs1)C(=O)C1COc2ccccc2O1` (stereo unspecified)?
Shn3 inh set2: -1; TWEAK-Fn14 inh: 55*; EBV LMP1 NFkB: 5; Peg3 prom inh: 51*; MITF TRPM1 inh: -5; TROY NFkB inh: 28

Results for Cn1nc(C(F)(F)F)c2cc(C(=O)Nc3ccc(F)cc3)sc21 ?
Shn3 inh set2: 8; TWEAK-Fn14 inh: -34; EBV LMP1 NFkB: 0; Peg3 prom inh: 4; MITF TRPM1 inh: -15; TROY NFkB inh: 9

How did CC(C)(C)Nc1ncnc2sc(-c3ccccc3)cc12 do in these assays?
Shn3 inh set2: 53; TWEAK-Fn14 inh: 71*; EBV LMP1 NFkB: 23; Peg3 prom inh: -11; MITF TRPM1 inh: 13; TROY NFkB inh: 50

Results for Cn1c(=O)c2cc(NC(=O)NCc3ccccc3)ccc2n1C/C=C/c1ccccc1 ?
Shn3 inh set2: -4; TWEAK-Fn14 inh: -19; Peg3 prom inh: -8; TROY NFkB inh: -30

Results for O=C(O)C1CCC(=O)N1Cc1ccc(F)cc1 (stereo unspecified) ?
Shn3 inh set2: -4; TWEAK-Fn14 inh: 50*; EBV LMP1 NFkB: -5; Peg3 prom inh: 9; MITF TRPM1 inh: 8; TROY NFkB inh: 7

How did CCOc1ccc(N(C)S(=O)(=O)c2cc(-c3cc(C)no3)ccc2CC)cc1 do in these assays?
Shn3 inh set2: 55; TWEAK-Fn14 inh: 72*; EBV LMP1 NFkB: 14; Peg3 prom inh: 30; MITF TRPM1 inh: 8; TROY NFkB inh: 47

How did Cc1ccc(O)c(C(=O)c2cnn(C(=O)c3cccc(S(=O)(=O)N(C)C)c3)c2)c1 do in these assays?
Shn3 inh set2: 7; TWEAK-Fn14 inh: 63*; EBV LMP1 NFkB: -7; Peg3 prom inh: -3; MITF TRPM1 inh: -5; TROY NFkB inh: 40

What do the screens show for `CC1=C(C)C(=O)C(CCCCC#CCCCC#CCO)=C(C)C1=O`?
Shn3 inh set2: -1; TWEAK-Fn14 inh: 24; EBV LMP1 NFkB: 43*; Peg3 prom inh: 6; MITF TRPM1 inh: 32; TROY NFkB inh: 10
